Growth data for 9 molecules are collected here from PubChem BioAssay (NCI).

The structures appear in SMILES notation. About 83,000 compounds went through this panel and 20% of them were active in at least one assay; those are over-represented in the sample as a whole.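 Cell lines were cultured in 96-well plates, exposed to a single compound concentration, and assessed for percent growth 48 hours later.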 Unmarked numbers belong to inactive results. The source made the active and inactive calls. Rule for the calls: active = growth percent below 10; inactive = the rest.

This assay relates to HL-60(TB) leukemia. The assay is described as follows: NCI-60 one-dose screen, 48 h (100 = growth as untreated, 0 = no growth, -100 = all killed). The conditions noted are these: 10 µM unless noted.
Consider `CS(=O)(=O)c1ccc(-c2nc3ccccn3c2/C=N/Nc2nc(-c3ccc(Br)cc3)cs2)cc1`, for which the growth was 107%.
With `Cn1ccnc1C(=O)/C=C/c1ccc(C(=O)Nc2ccc(NC(=O)CCNC(=O)c3csc(Br)n3)cc2)cc1` the figure was 41%; with `CNc1sc(S(=O)(=O)NC)nc1S(=O)(=O)c1ccc(C)cc1`, 101%.
For `NS(=O)(=O)c1ccc(Nc2nc(N/N=C/c3c[nH]c4ccccc34)nc(Nc3ccccc3)n2)cc1`, the growth was 34.4%.
As for `CCCCc1nc(/C=N/Nc2nc(Nc3ccccc3)nc(Nc3ccc(S(N)(=O)=O)cc3)n2)c(Cl)[nH]1`, the growth is 118%.
With `Clc1ccc(N/N=c2/oc3ccccc3cc2-c2cc3ccccc3[nH]2)cc1` the figure was 88.7%; with `CC(=O)NC(C)(C)C(=O)N1CCC[C@H]1C(=O)NC(C)(C)C(=O)N[C@@H](C)C(=O)NC(C)(C)C(=O)NC(C)(C)C(=O)N[C@@H](CCC(N)=O)C(=O)NC(C)(C)C(=O)N[C@H](C(=O)NC(C)(C)C(=O)NCC(=O)N[C@@H](CC(C)C)C(=O)NC(C)(C)C(=O)N1CCC[C@H]1C(=O)N[C@H](C(=O)NC(C)(C)C(=O)NC(C)(C)C(=O)N[C@@H](CCC(N)=O)C(=O)N[C@@H](CCC(N)=O)C(=O)N[C@H](CO)Cc1ccccc1)C(C)C)C(C)C`, 7.73% [4.25 µM] (active).
Turning to `CC(C)(C)Nc1nc2c(OCCc3ccccc3)cccn2c1-c1ccc([N+](=O)[O-])cc1`, the growth was 47.4%.
Regarding `O=C(CSc1nnc(-c2ccc(Cl)cc2)n1-c1ccccc1)Nc1ccccc1Cl`, the growth was 91.8%.
